# Laboratory results as given in PubChem BioAssay (NCATS).
# Records with an inconclusive call do not appear. A number with no mark means an inactive call. Active and inactive are the calls of the source. The call rests on the fitted dose curve; in most records, active means well fitted inhibition curve with a large enough effect; inconclusive means small, poorly fitted or top-dose-only effect; inactive means flat fitted curve, though single readings scatter. Where a SMILES comes first, the peptide text is derived from it. Bridges are numbered along the chain shown (N, C = ends). [ ]: non-standard residue; d: D form. NMeY = CN[CH](Cc1ccc(O)cc1)C(=O)O
# Assay: P-glycoprotein substrates identified in KB-8-5-11 adenocarcinoma cell line, qHTS therapeutic library screen (AID 1346987); further: nearly all actives have a fitted effect of over 65% in size
# Conditions: KB-8-5-11 (P-gp overexpressing) viability, CellTiter-Glo, 72 h; series mostly up to 44.5 µM; activity change, negative = cytotoxicity: at the top concentration
# Method in brief: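 Human cervical adenocarcinoma KB-8-5-11 cells, selected in colchicine to over-express P-gp and assayed without it, were exposed for 72 h to titrated compounds. An ATP-based luminescent viability signal gave AC50.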
# On the % scale 0 is the no-effect control and ±100 the full control effect; potency means the concentration at half of the fitted maximal effect.
SMILES,"activity change, negative = cytotoxicity",Potency,outcome
COc1cc(Br)c(S(=O)(=O)Nc2ccc(C(F)(F)F)c(O[C@@H]3CCN(C)C3)c2)cc1OC,-25.2%,,
Cc1cc(C(=O)Nc2cccc(C(=O)Nc3cccc(C(F)(F)F)c3)c2)on1,4.26%,,
Nc1ncnc2c1nc(N)n2[C@@H]1O[C@H](CO)[C@@H](O)[C@H]1O,,1.16 µM (active),
C[C@]1(CO)CCC[C@]2(C)C3=C(CCC12)COC3 (some centres undefined),,,inactive
Nc1nc2c(ncn2[C@@H]2O[C@H](CO)[C@@H](O)[C@H]2O)c(=O)[nH]1,,,inactive
CC(=O)N[C@H]1[C@H](O[C@H]2CC[C@@]3(C)C(CC[C@]4(C)C3CC=C3C5CC(C)(C)CC[C@]5(C(=O)O)[C@H](O)C[C@]34C)C2(C)C)O[C@H](CO[C@@H]2OC[C@H](O)[C@H](O)[C@H]2O[C@@H]2OC[C@@H](O)[C@H](O)[C@H]2O)[C@@H](O)[C@@H]1O (some centres undefined),5.39% [at 9.29 µM],,
CN(C)C(=O)NC1CCC(CCN2CCN(c3cccc(Cl)c3Cl)CC2)CC1 (centres undefined),-11.3% [at 9.29 µM],,
O=S(=O)(c1ccccc1)c1cnc2c(N3CCNCC3)cccc2c1,-17.4%,,
COc1cc(O)cc(C)c1C(=O)O[C@H]1[C@@H](OC(C)=O)[C@H](n2ccc(=O)[nH]c2=O)O[C@@H]1CO,,,inactive [at 17.3 µM]
C[C@@H]1O[C@@H](O[C@H]2[C@@H]3C=CO[C@@H](O[C@@H]4O[C@H](CO)[C@@H](O)[C@H](O)[C@H]4O)[C@@H]3[C@@]3(CO)O[C@@H]23)[C@H](OC(=O)/C=C/c2ccc(O)c(O)c2)[C@H](O)[C@H]1O,,,inactive [at 17.3 µM]
CN1CCN(C2CCC(n3cc(-c4ccc(Oc5ccccc5)cc4)c4c(N)ncnc43)CC2)CC1 (centres undefined),,5.8 µM (active),
COc1ncc2cc(C(=O)Nc3cc(C(=O)NCc4cccc(Cl)c4)ccc3Cl)c(=O)[nH]c2n1,,5.8 µM (active),
C=CCC1=C[C@]2(OC)[C@H](C)[C@@H](c3ccc(O)c(OC)c3)O[C@]2(OC)CC1=O,,,inactive
O=S(=O)(Nc1ccccn1)c1ccc(N=Cc2c(O)[nH]c3ccc4ncsc4c23)cc1,,,inactive [at 9.29 µM]
COCCOc1cnc2ccn([C@H](C)c3nnc4c(F)cc(-c5cnn(C)c5)cn34)c(=O)c2c1,-7.19%,,
O=C(COc1cccc2c(=O)[nH]ccc12)c1ccccc1,-9.03%,,
COc1cc2nc(N3CCC(N4CCCCC4)CC3)nc(NC3CCCCCC3)c2cc1OC,,5.17 µM (active),
COc1ccc(-c2ccc3c(N4CCOCC4)nc(N4CC(C)OC(C)C4)nc3n2)cc1CO (centres undefined),,0.651 µM (active),
CS(=O)(=O)N1CCC(NC(=O)c2[nH]ncc2NC(=O)c2c(Cl)cccc2Cl)CC1,,9.2 µM (active),
CC(=O)N[C@@H](C(=O)O[C@H]1CCC(C)(C)[C@@H]2CCC3=C(COC3=O)[C@@]12C)C(C)C,-3.92%,,

SMILES,"activity change, negative = cytotoxicity",Potency,outcome
CN1CCN(Cc2ccc(-c3cnc4[nH]cc(-c5ccc6[nH]ccc6c5)c4c3)cc2)CC1,,7.31 µM (active),
Cc1csc(NC(=O)c2ccc(COc3cccc(Cl)c3)o2)n1,-23%,,
O=C(O)C1CN(Cc2ccc(-c3nc4cc(Cc5ccccc5F)ccc4s3)c(F)c2)C1,0.617% [at 9.29 µM],,
CC1(C)CC[C@]2(C(=O)OC3OC(CO)C(O)C(O)C3O)CC[C@]3(C)C(=CCC4[C@@]5(C)CC[C@H](OC6OC(C(=O)O)C(O)C(OC7OC(CO)C(O)C(O)C7O)C6O)C(C)(C)C5CC[C@]43C)C2C1 (some centres undefined),,,inactive [at 9.29 µM]
CC1=CC(=O)[C@]2(O[C@@H]3O[C@@H](C)[C@H](O)[C@@H](O)[C@H]3OC(=O)/C=C/c3ccccc3)C=CO[C@@H](O[C@@H]3O[C@H](CO)[C@@H](O)[C@H](O)[C@H]3O)[C@H]12,2.83% [at 17.3 µM],,
CCCCc1ccc(C(=O)Nc2cc(-c3ccc(Cl)cc3)nn2-c2ccc(Cl)cc2)cc1,-18.2%,,
CCC(C)C1NC(=O)C2CCCN2C(=O)C(NC(C)=O)C(C)OC(=O)C(Cc2ccc(OC)cc2)N(C)C(=O)C2CCCN2C(=O)C(C(C)C)NC1=O (centres undefined) (Ac-TPIVP[NMeY](Me); ester 1-C; configuration not given here),-5% [at 17.3 µM],,
CC1=CC(=O)[C@H]2C(C)(C)CCC[C@]2(C)[C@@]1(O)CO,6.19%,,
CC1CCC2(OC1)OC1CC3C4CC=C5CC(O)CC(O[C@@H]6OC[C@@H](O)[C@H](O)[C@H]6O)C5(C)C4CCC3(C)C1(O)C2C (some centres undefined),3.36% [at 17.3 µM],,
Cc1ccc(NC(=O)c2ccc(CN3CC[C@H](N(C)C)C3)c(C(F)(F)F)c2)cc1Nc1nccc(-c2cncnc2)n1,-10.1% [at 17.3 µM],,
CC(O)/C=C/C1OC(=O)CC1Nc1ccc(C(=O)O)cc1 (centres undefined),,,inactive
Nc1nc(Nc2ccc(S(N)(=O)=O)cc2)n(C(=S)Nc2c(F)cccc2F)n1,,1.16 µM (active),
COc1ccc(C2=N[C@@H](c3ccc(Cl)cc3)[C@@H](c3ccc(Cl)cc3)N2C(=O)N2CCNC(=O)C2)c(OC(C)C)c1,4.25%,,
COc1ccc(F)cc1-c1cc(NC(=O)[C@@H]2CCCNC2)ncc1Cl,,0.326 µM (active),
C/C=C/c1ccc(O[C@@H]2O[C@H](CO)[C@@H](O)[C@H](O)[C@H]2O)c(OC)c1,-12.3%,,
C/C=C/c1cc(OC)c2c(c1)[C@@H](C)[C@@H](c1ccc(O)c(OC)c1)O2,-9.55%,,
C(#Cc1nc2ncccc2nc1OCCN1CCCC1)c1ccccc1,,6.51 µM (active),
COc1ccc(C(=O)n2c(C)c(Cc3cccc(O[C@@H](C)C(=O)O)c3)c3cc(OC(F)(F)F)ccc32)cc1,2.45%,,
O=C1CC2(CCCC2)[C@H](O)C(=O)N1CCCCN1CCN(c2ncccn2)CC1,-18.7%,,
